Bioassay records from PubChem.
Rango release inh = prevents RanGTP from dissociating the Rango-importin beta complex; O95149+P62826; Biochemical FRET Rango-importin beta, RanGTP-induced dissociation; Potency, µM (highest dose often 46.1 µM), for the others: at the top dose activity change, negative = inhibition; actives 0.071% (n = 340,000); further: potency means the concentration at half of the fitted maximal effect; % of control where 0% means no effect; nearly all actives have a fitted effect of over 45% in size
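Two FRET readings bracket the reaction: one 5 min after compound meets Rango–importin beta, another 45 min after RanGTP-RCC1 (0.6 uM Ran, 0.2 uM RCC1, 2 mM GTP) is added. Only the second defines inhibition.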
TSG101-PTAP inh = blocks PTAP/TSG101 interaction to inhibit HIV-1 budding | Q99816 | Fluorescence polarization, FITC-PTAP peptide / Tsg101 binding | Potency, µM (doses to about 115 µM), for the others: top-dose activity change, negative = inhibition, hits mostly inhibitors | 340,000 tested, under 10 active | AID 493005; active means well fitted inhibition curve with a large enough effect in the main read-out, with a control signal flat, not every such curve was filed as active; inconclusive means small, poorly fitted or top-dose-only effect, or effect the other way, or a change in a side signal; inactive means no such curve, though single readings can be large or run the other way; further: potency means the concentration at half of the fitted maximal effect; % of control where 0% means no effect
Target sequence (Q99816 whole entry, looked up): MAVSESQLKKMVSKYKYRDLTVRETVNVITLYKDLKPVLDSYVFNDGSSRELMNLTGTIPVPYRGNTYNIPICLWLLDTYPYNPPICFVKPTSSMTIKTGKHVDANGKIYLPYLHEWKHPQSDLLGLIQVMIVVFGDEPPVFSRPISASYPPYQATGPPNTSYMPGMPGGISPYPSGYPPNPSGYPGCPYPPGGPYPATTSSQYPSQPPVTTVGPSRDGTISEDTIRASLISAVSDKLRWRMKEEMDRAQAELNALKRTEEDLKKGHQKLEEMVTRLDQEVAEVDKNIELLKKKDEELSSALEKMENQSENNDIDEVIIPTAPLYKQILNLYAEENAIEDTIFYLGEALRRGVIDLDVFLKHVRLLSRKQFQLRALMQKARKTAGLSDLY
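Steps: Tsg101 binding domain dispensed (10 uM final), compounds pinned in DMSO, FITC-labeled PTAP-motif peptide added (50 nM final); after 20 min binding at room temperature, polarization measured.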
DRD3 antagonist = D3 dopamine receptor (human) antagonism. P35462. D3R cells, DiscoveRx beta-arrestin luminescence, antagonist mode; stronger effect = lower value. max response, negative = inhibition, %. actives 2.5% (n = 360,000). AID 652054; in the data active means max response below about -50%; inconclusive means no clear call, values can overlap the other calls; further: on the % scale 0 is the no-effect control and ±100 the full control effect
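Cells expressing the human receptor were seeded at 1500 cells/well, incubated overnight at 37 degrees C in 5% CO2, then exposed to library compounds with dopamine controls for 90 minutes at 37 degrees C before luminescent detection.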
Rango complex inh = inhibitors of Rango-importin beta complex formation; actives 0.031% (n = 340,000); Rango CFP/YFP FRET sensor + importin beta, 45 min; Q14974; Potency, µM (series often up to 92.2 µM), for inactives: top-dose inhibition of complex formation;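 further: potency means the concentration at half of the fitted maximal effect; 0% = DMSO wells and 100% = buffer wells lacking importin beta; nearly all actives have a fitted effect of over 15% in size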
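FRET biosensor Rango (snurportin 1 IBB between N-terminal EYFP and C-terminal Cerulean), 50 nM in PBS/1 mM DTT/0.02% Tween-20/0.1% BSA, preincubated 5 min RT with compound; 0.125 microM importin beta added, 45 min RT, CFP/YFP FRET ratio read.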
DRD3 agonist = agonists of human D3 dopamine receptor; P35462; D3R DiscoveRx beta-arrestin cells, luminescence, 90 min; max activation, %; actives 0.58% (n = 410,000); in the data active means max activation above about 30%; further: 0% is about no effect
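Cells at 1500/well, incubated overnight, then treated with pinned compounds (dopamine as control) for 90 min at 37 degrees C. DiscoveRx reagent added for 30 - 60 minutes at room temperature; luminescence read.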
MmCpn inh = inhibitors of Methanococcus maripaludis chaperonin TRiC (MmCpn); purified Mm-Cpn ATPase, ADP Transcreener TR-FRET; Potency, µM (doses to about 76.9 µM), for inactives: top-dose activity, negative = inhibition, usual class: inhibitors; actives 0.031% (n = 330,000); AID 504842; active means well fitted inhibition curve with a large enough effect; inconclusive means small, poorly fitted or top-dose-only effect; further: potency means the concentration at half of the fitted maximal effect; on the % scale 0 is the no-effect control and ±100 the full control effect; nearly all actives have a fitted effect of over 80% in size
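Inhibition of chaperonin ATP hydrolysis is measured as reduced ADP production, detected by competitive TR-FRET in which signal falls with ADP. Final enzyme 25 nM and ATP 10 uM, reacted 30 min at 37°C.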
An asterisk follows results filed as active; [ ] = remark or other dose. Sampled rows, rich in hits. Any-hit rate of the full collection: about 2.9%. Unless noted, the call rests on the fitted dose curve.

`Cc1ccsc1C(=O)C1CCCN(Cc2cccc(OCCO)c2)C1` (stereo unspecified) gave Rango release inh -8%, TSG101-PTAP inh -1%, DRD3 antagonist inconclusive, Rango complex inh -3%, DRD3 agonist -30 and MmCpn inh -2%.
For CC(C)N1CCOC(c2ccc(O)c(O)c2)C1 (stereo unspecified) the results were DRD3 antagonist 19 and DRD3 agonist 95*.
CC(=O)O[C@H]1C[C@H](O[C@H]2[C@@H](O)C[C@H](O[C@H]3[C@@H](O)C[C@H](O[C@H]4CC[C@@]5(C)[C@H](CC[C@@H]6[C@@H]5C[C@@H](O)[C@]5(C)[C@@H](C7=CC(=O)OC7)CC[C@]65O)C4)O[C@@H]3C)O[C@@H]2C)O[C@H](C)[C@H]1O[C@@H]1O[C@H](CO)[C@@H](O)[C@H](O)[C@H]1O was read as DRD3 agonist 3.
Screening c1ccc2c(CN3CCCCCCC3)c[nH]c2c1 returned Rango release inh -2%, TSG101-PTAP inh -1%, DRD3 antagonist -2, Rango complex inh -1%, DRD3 agonist -5 and MmCpn inh -1%.
Cc1cccc(Cc2cnc[nH]2)c1C was read as DRD3 agonist 5.
CCOP(=O)(OCC)O/C(=C/Cl)c1ccc(Cl)cc1Cl was read as DRD3 agonist 2.
Nc1c(C(=O)NCCCc2ccccc2)c2nc3ccccc3nc2n1Cc1cccs1 was read as Rango release inh inconclusive, TSG101-PTAP inh 0%, DRD3 antagonist 23, Rango complex inh inconclusive, DRD3 agonist 35* and MmCpn inh -3%.
Screening Fc1ccc2c(c1)nnn2C1CCN(Cc2nnnn2C2CCCCC2)CC1 returned Rango release inh -3%, TSG101-PTAP inh -3%, DRD3 antagonist -58*, Rango complex inh 2%, DRD3 agonist -4 and MmCpn inh 0%.
For C=CC[C@]1(O)CC[C@H]2[C@@H]3CCC4=CCCC[C@@H]4[C@H]3CC[C@@]21C the results were DRD3 agonist 1.
Screening C=CCN1CC[C@]23CCCC[C@H]2[C@H]1Cc1ccc(O)cc13 returned DRD3 agonist -19.
Screening O=C(c1ccc(CS(=O)(=O)c2ccc(Br)cc2)o1)N1CCC2(CC1)OCCO2 returned Rango release inh 19%, TSG101-PTAP inh 0%, DRD3 antagonist 22, Rango complex inh 0%, DRD3 agonist 4 and MmCpn inh -1%.
`CC(C)C[C@H]1C(=O)N2CCCC2[C@]2(O)O[C@](NC(=O)[C@@H]3C=C4c5cccc6[nH]cc(c56)CC4N(C)C3)(C(C)C)C(=O)N12` (stereo partly specified) gave Rango release inh inconclusive, TSG101-PTAP inh inconclusive, DRD3 antagonist inconclusive, Rango complex inh inconclusive, DRD3 agonist 14 and MmCpn inh -6%.
Screening O=[N+]([O-])c1ccc(NC2CCN(Cc3ccccc3)CC2)c2ccncc12 returned Rango release inh 0%, TSG101-PTAP inh -5%, DRD3 antagonist -74*, Rango complex inh -1%, DRD3 agonist -25 and MmCpn inh 1%.
CC1C2Cc3ccc(O)cc3[C@]1(C)CCN2CCc1ccccc1 (stereo partly specified) was read as Rango release inh -7%, TSG101-PTAP inh -10%, DRD3 antagonist -93*, Rango complex inh -1%, DRD3 agonist -93 and MmCpn inh 1%.
`CCCC(C)(COC(N)=O)COC(=O)NC1CC1` (stereo unspecified) gave DRD3 agonist 11.
Screening Cc1cc(C(=O)Nc2ccc(CC(=O)O)cc2)c(C)o1 returned Rango release inh inconclusive, TSG101-PTAP inh -3%, DRD3 antagonist -7, Rango complex inh 0%, DRD3 agonist -4 and MmCpn inh inconclusive.
Screening O=C(NCC1=C(c2cccc3ccccc23)C[C@@H]2CC[C@H]1N2Cc1ccco1)c1cccs1 returned DRD3 antagonist -51* and DRD3 agonist -13.
For CN1CCN(Cc2ccc(N)cc2)CC1 the results were Rango release inh 10%, TSG101-PTAP inh -1%, DRD3 antagonist -5, Rango complex inh 1%, DRD3 agonist 7 and MmCpn inh 2%.
For CCCCNC(C)Cc1ccccc1 (stereo unspecified) the results were Rango release inh 0%, TSG101-PTAP inh 0%, DRD3 antagonist -51*, Rango complex inh 0%, DRD3 agonist -68 and MmCpn inh 0%.
Fc1ccc(CCNCc2cccc(Cl)c2)cc1 was read as Rango release inh 0%, TSG101-PTAP inh -9%, DRD3 antagonist -56*, Rango complex inh inconclusive, DRD3 agonist -29 and MmCpn inh 0%.
`CCC(=O)OC1(c2cccc(C)c2)CC(C)N(C)CC1C` (stereo unspecified) gave Rango release inh 5%, TSG101-PTAP inh -3%, DRD3 antagonist 9, Rango complex inh -3%, DRD3 agonist -14 and MmCpn inh 1%.
Screening CN1CCN(c2ccc([N+](=O)[O-])c(N)c2)CC1 returned Rango release inh 3%, TSG101-PTAP inh 0%, DRD3 antagonist -25, Rango complex inh -4%, DRD3 agonist 2 and MmCpn inh -1%.
`CC(C)C[C@H](CN)CC(=O)O` gave DRD3 agonist 2.
Screening CCN(CC)C(=O)[C@@H]1C=C2c3cccc4[nH]cc(c34)C[C@H]2N(C)C1 returned DRD3 agonist 51*.
Brc1ccc(Oc2ccc(Br)cc2Br)c(Br)c1 was read as Rango release inh 26µM*, TSG101-PTAP inh 0%, DRD3 antagonist 14, Rango complex inh -1%, DRD3 agonist -19 and MmCpn inh -1%.
CC(C)[C@@]1(NC(=O)[C@@H]2C[C@@H]3c4cccc5[nH]cc(c45)C[C@H]3N(C)C2)O[C@@]2(O)[C@@H]3CCCN3C(=O)[C@H](Cc3ccccc3)N2C1=O was read as Rango release inh 7%, TSG101-PTAP inh -6%, DRD3 antagonist -96*, Rango complex inh -1%, DRD3 agonist -59 and MmCpn inh -8%.
`O=C(CN1CC=C(c2ccccc2)CC1)Nc1c(Cl)cccc1Cl` gave Rango release inh 12%, TSG101-PTAP inh -15%, DRD3 antagonist -71*, Rango complex inh -5%, DRD3 agonist 1 and MmCpn inh -1%.
`OC(c1ccccc1)(c1ccc(Cl)cc1)C1CN2CCC1CC2` (stereo unspecified) gave Rango release inh 27%, TSG101-PTAP inh 1%, DRD3 antagonist -29, Rango complex inh 2%, DRD3 agonist -31 and MmCpn inh -1%.
O=C(CN1CC=C(c2ccccc2)CC1)Nc1cc(Cl)ccc1Cl was read as Rango release inh -16%, TSG101-PTAP inh 0%, DRD3 antagonist 3, Rango complex inh inconclusive, DRD3 agonist -7 and MmCpn inh 1%.
